# Test results as given in PubChem BioAssay AID624298 (National Center for Advancing Translational Sciences (NCATS), 2012).
# Results filed as inconclusive are left out. Where a call stands in place of a potency, no number is given. Active and inactive are the calls of the source. The call rests on the fitted dose curve; in most records, active means well fitted activation curve with a large enough effect; inconclusive means small, poorly fitted or top-dose-only effect; inactive means no such curve, though single readings can be large or run the other way.
# Assay: Activators of T cell receptors: Hit Validation
# Settings: primary human leukocytes, cytokine release by HTRF, 48 h, TCR-stimulated with anti-CD3 beads; series mostly up to 46.1 µM
# From the text: Normally activation of naive T cells requires two signals. 1. A signal through the T cell receptor (TCR) which provides antigen specificity to the response. 2. Signals through co-stimulatory molecules, which are necessary for proliferation, survival and cytokine production. In the absence of co-stimulatory signals T cells are not effectively activated, and may even be rendered anergic or unresponsive to subsequent signaling. This lack of costimulation has been shown in multiple model systems to be a major factor in the limited strength and effectiveness of anti-tumor T cell responses. The goal of this project is to identify small molecule compounds that will stimulate T cell activation in the presence of TCR signaling but in the absence of co-stimulatory signals, thereby allowing activation of naive T cells in the absence of co-stimulation. Identification of such compounds would have clear experimental and clinical applications in instances where desirable antigen-specific immune responses are not generated due to a lack of co-stimulation, for example in the generation of anti-tumor responses.
# In collaboration between the National Cancer Institute and NIH Chemical Genomics Center, a high-throughput amenable screen was developed to discover small molecules that co-stimulate and activate human T cell receptors. The screen will be carried out using a novel homogeneous time resolved fluorescence energy transfer (HTRF) assay to measure production of the cytokine IL-2 by activated T cells and will be tested against the NIH Molecular Libraries Small Molecule Repository (MLSMR). This is the same assay tested against the hits identified in the primary screen.
# NIH Chemical Genomics Center [NCGC]
# NIH Molecular Libraries Probe Centers Network [MLPCN]
# Assay Submitter (PI): Richard Hodes, National Cancer Institute, NIH
# Primary human leukocytes are incubated with a-CD3 beads and compounds for 48 hr. The amount of secreted IL-2 is then assayed with a HTRF IL-2 kit. The presence of IL-2 cytokine captures the detection reagents and brings the a-IL-2-K and a-IL-2-d2 into close proximity. Upon excitation with 320nm light, the europium cryptate is capable of transferring energy to acceptor molecules within close proximity, resulting in acceptor molecule emission at 665nm.
# Potency means the concentration at half of the fitted maximal effect.
row,Compound,Potency
1,Nn1c(SCc2ccccc2F)nnc1-c1ccccn1,inactive
2,CC(C)NC(=O)CCCn1c(=S)[nH]c2cc3c(cc2c1=O)OCO3,inactive
3,Cc1cc(Cl)ccc1OCC(=O)OCC(=O)Nc1cccnc1Cl,inactive
4,CCN(CC)S(=O)(=O)c1ccc(N2CCN(C)CC2)c(NC(=O)CN2C(=O)NC3(CCCCC3)C2=O)c1,inactive
5,COc1ccccc1N1CCN(CCCC(=O)c2ccc(F)cc2)CC1,inactive
6,O=C1c2ccccc2C(=O)N1CCCC(=O)N1CCCc2ccccc21,inactive
7,COc1ccccc1CNC(=O)CSc1ccc(Br)cc1,inactive
8,S=c1[nH]nc(-c2cccnc2)n1C1CCCCC1,inactive
9,Cc1cc(OCC(=O)OCC(=O)NCC2CCCO2)ccc1Cl (stereo not given),inactive
10,CC1CCCC(C)N1C(=O)COC(=O)C12CC3CC(CC(Cl)(C3)C1)C2 (stereo not given),inactive
11,O=C1/C(=C/c2cccnc2)SC(=S)N1Cc1ccco1,inactive
12,O=C1N/C(=C/c2cccs2)C(=O)N1Cc1ccc(Br)cc1,inactive
13,O=C(Cc1cccs1)Nc1ccc(F)c(S(=O)(=O)N2CCOCC2)c1,inactive
14,COc1cc(C(=O)Nc2ccn(C)n2)ccc1OC(F)F,inactive
15,COc1cc(NC(=O)CN2CCN(S(=O)(=O)/C=C/c3ccccc3)CC2)cc(OC)c1OC,inactive
16,COc1ccc(CN2CCN(C(=O)c3cc(C4CC4)nn3-c3ccccc3)CC2)cc1F,inactive
17,CN(C)c1cccc(C(=O)N(Cc2ccccc2)Cc2ccccc2)c1,inactive
18,CC(=O)Nc1ccc(NC(=O)C(C)OC(=O)c2c(NC(C)=O)sc(C)c2C)cc1 (stereo not given),inactive
19,COc1ccccc1C(=O)NCCC(=O)N1CCN(S(=O)(=O)c2cccc(Cl)c2)CC1,inactive
20,OC1CCCC1,inactive

row,Compound,Potency
1,Cn1nc(C(F)(F)F)cc1-c1ccc(S(N)(=O)=O)s1,inactive
2,CCOc1cc(/C=N/NC(=S)Nc2ccccc2C(F)(F)F)ccc1OCC(=O)N1CCOCC1,inactive
3,O=C(OCc1cc(=O)n2cc(Br)ccc2n1)C1COc2ccccc2O1 (stereo not given),inactive
4,CN(C)S(=O)(=O)c1ccc2oc(SCC(=O)c3c(N)n(C4CC4)c(=O)[nH]c3=O)nc2c1,inactive
5,Cc1ccc(C(=O)OCC(=O)NCc2ccco2)cc1C,inactive
6,COc1ccc(Cl)cc1NC(=O)CN(C)C(=O)c1cn2ccccc2n1,inactive
7,Cc1cc(NC(=O)CN2C(=O)NC(CC(C)C)C2=O)ccc1Br (stereo not given),inactive
8,COc1ccc(NC(=O)COC(=O)CN2C(=O)C3CCCCC3C2=O)cc1OC (stereo not given),inactive
9,CCn1nnnc1NC(=O)c1ccc2ccccc2c1,inactive
10,S=c1[nH]c2ccccc2n2c(=S)[nH]nc12,11.2 µM (active)
11,COc1ccc(Cl)cc1NC(=O)CN1C(=O)NC(C)(Cc2ccc(OC)c(OC)c2)C1=O (stereo not given),inactive
12,N#Cc1ccc(CN2CCN(C(=O)c3ccc(S(=O)(=O)NCc4ccco4)cc3)CC2)cc1,inactive
13,O=C1C=C(NCCc2ccccc2)C2(CCCCC2)O1,inactive
14,COc1ccc(OC)c(NC(=O)COC(=O)c2ccc(OC)c(S(=O)(=O)N3CCOCC3)c2)c1,inactive
15,O=C(Cn1ncc(Cl)c(Cl)c1=O)NCC1CCCCC1,inactive
16,CC(=O)Nc1nnc(S(N)(=O)=O)s1,inactive
17,Cc1ccc(NC2=CC(=O)C(=O)c3ccccc32)c(C)c1,inactive
18,CCOC(=O)c1ncn2c1[C@@H]1CCNC1C(=O)c1cc(OC)ccc1-2 (stereo not given in full),inactive
19,COc1ccc(C(=O)c2sc3nc(C)cc(-c4cccs4)c3c2N)cc1OC,inactive
20,CCN(CC)CC(=O)c1c(N)n(Cc2ccccc2)c(=O)n(C)c1=O,inactive
